The values that follow come from PubChem BioAssay.

For this assay, the target named is Neurogenic locus notch homolog protein 3 (Homo sapiens) (UniProt Q9UM47). Nature of the assay: NOTCH3 binders on small-molecule microarray, primary screen, biochemical, 635/667 nm fluorescence (AID 1096). The following applies: NOTCH3 binding, 635 nm fluorescence, higher = more signal.
Chain of Neurogenic locus notch homolog protein 3 (Homo sapiens) (Q9UM47 whole entry, looked up): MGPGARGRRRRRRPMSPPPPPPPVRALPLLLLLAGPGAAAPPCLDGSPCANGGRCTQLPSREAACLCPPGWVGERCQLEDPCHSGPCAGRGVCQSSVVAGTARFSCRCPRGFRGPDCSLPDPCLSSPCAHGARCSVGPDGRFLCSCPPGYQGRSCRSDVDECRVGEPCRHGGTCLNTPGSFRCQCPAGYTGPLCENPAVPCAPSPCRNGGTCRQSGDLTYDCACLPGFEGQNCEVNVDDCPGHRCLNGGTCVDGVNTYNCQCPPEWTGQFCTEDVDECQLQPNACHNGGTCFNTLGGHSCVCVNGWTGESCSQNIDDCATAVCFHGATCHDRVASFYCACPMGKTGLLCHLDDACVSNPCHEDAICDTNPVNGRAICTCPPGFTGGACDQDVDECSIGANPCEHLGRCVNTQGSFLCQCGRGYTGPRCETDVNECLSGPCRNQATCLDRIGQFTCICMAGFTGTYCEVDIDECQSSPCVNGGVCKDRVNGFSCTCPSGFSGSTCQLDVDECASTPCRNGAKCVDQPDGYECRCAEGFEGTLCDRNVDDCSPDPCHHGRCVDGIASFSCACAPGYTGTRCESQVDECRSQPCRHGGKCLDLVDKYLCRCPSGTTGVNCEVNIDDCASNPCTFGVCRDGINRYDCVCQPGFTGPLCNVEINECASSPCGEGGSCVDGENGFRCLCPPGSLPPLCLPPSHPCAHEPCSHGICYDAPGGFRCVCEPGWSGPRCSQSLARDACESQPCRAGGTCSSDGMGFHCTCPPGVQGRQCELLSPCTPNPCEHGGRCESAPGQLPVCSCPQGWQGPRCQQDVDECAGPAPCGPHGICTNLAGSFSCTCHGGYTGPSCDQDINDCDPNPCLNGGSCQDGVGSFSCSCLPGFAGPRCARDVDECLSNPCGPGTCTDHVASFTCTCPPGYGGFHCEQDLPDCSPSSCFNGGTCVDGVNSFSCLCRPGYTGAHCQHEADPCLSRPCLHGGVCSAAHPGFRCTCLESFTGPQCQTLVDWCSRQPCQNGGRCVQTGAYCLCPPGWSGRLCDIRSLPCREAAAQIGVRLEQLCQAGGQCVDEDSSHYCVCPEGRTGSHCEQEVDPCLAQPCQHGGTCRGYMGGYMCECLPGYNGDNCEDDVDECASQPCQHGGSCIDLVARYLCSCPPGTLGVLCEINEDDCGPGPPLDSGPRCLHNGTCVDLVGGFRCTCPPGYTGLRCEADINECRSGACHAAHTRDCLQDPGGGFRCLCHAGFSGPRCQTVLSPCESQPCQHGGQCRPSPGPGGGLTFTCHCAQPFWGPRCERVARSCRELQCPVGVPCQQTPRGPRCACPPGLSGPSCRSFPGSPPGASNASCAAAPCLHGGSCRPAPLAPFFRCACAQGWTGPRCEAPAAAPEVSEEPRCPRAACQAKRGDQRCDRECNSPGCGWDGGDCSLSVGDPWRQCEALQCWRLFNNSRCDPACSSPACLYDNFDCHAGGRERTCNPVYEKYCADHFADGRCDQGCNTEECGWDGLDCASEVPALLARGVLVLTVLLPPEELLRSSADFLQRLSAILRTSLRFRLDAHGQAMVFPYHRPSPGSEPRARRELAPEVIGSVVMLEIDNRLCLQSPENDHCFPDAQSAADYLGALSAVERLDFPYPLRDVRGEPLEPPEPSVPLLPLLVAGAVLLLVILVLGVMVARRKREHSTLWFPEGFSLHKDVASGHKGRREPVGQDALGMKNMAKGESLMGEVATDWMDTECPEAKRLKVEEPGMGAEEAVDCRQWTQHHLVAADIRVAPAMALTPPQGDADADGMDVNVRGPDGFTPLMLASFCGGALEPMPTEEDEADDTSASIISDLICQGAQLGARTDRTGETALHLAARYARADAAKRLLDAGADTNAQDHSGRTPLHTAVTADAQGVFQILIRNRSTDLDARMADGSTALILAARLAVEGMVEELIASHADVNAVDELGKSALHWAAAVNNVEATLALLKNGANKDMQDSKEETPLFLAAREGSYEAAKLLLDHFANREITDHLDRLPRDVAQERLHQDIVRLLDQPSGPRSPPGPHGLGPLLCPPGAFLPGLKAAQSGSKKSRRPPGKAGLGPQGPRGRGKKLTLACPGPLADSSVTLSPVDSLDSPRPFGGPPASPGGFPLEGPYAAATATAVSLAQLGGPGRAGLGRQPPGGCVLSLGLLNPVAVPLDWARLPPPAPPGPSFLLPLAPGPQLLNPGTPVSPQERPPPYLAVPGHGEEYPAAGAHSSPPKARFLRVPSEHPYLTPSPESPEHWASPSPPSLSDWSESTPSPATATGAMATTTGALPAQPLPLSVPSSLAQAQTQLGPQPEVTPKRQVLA
In turn, `C=CCOC(=O)[C@H]1[C@@H]2C(=O)O[C@@H](c3ccccc3)[C@@H](c3ccccc3)N2[C@@H](c2ccc(OCCOC(=O)[C@H]3C[C@H]4C(=O)N5CCC[C@H]5C(=O)N4[C@H]3c3ccc(O)cc3)cc2)[C@]12C(=O)Nc1ccccc12` displayed a composite z-score of 0.938.

The molecule `COCCCN1C(=O)[C@@]2(c3ccc([N+](=O)[O-])cc3)CC(=O)N(C3CCCCC3)[C@@H]2c2ccc(CO)cc21` gave a composite z-score of -0.37.

In the case of `CN(C)CCCCCCNC(=O)[C@@H]1C[C@@H]2C(=O)N[C@@H](CCCCN)C(=O)N2[C@@H]1c1cccc(OCCO)c1`, the composite z-score was determined as 1.02.

`CC(C)c1ccc(NN2C(C(O)C(c3ccccc3)c3ccccc3)C=CC3C(=O)N(c4ccccc4)C(=O)C32)cc1` (stereo unspecified) returned a composite z-score of 1.06.

As for `C=C(CCCC)C(=O)CC[C@@H](OC(=O)c1cccnc1)c1ccc(CO)o1`, the composite z-score came out at 1.12.

The molecule `O=C(NCc1ccccc1)[C@@]1(Cc2ccccc2)N=C(c2ccc(OCCCO)cc2)O[C@H]1c1ccccc1` had a composite z-score of 0.642.

For `COCCOC(=O)N1C(=O)[C@@]2(c3cc(C#Cc4ccc(OC)cc4)ccc31)[C@H](c1ccccc1OCCO)N1[C@H](c3ccccc3)[C@H](c3ccccc3)OC(=O)[C@H]1[C@@H]2C(=O)N1CCN(c2ncccn2)CC1`, the composite z-score is 0.836.

On to `O=C1NC(=O)C2C1C=CC(C(O)Cc1ccccc1)N2Nc1ccc(Cl)cc1Cl` (stereo unspecified), for which the composite z-score stood at 0.332.

Take `CCCCN1CC=CC23O[C@@H]4/C=C\CCC(C)OC(=O)C4[C@H]2C(=O)N(CCCCCO)[C@@H]3C1=O` (stereo partly specified): the composite z-score was -0.292.

For the molecule `O=C1[C@H]2C=C(Br)[C@H](C[C@@H]2c2ccccc2)[C@@]12CO2`, the composite z-score came to 0.412.

`CN1C(=O)C2C=CC(C(O)c3cccs3)N(Nc3ccccc3)C2C1=O` (stereo unspecified) gave a composite z-score of 0.826.

Turning to `COCCOC(=O)N1C(=O)[C@@]2(c3cc(C#CCCO)ccc31)[C@H](C(=O)Nc1nc3ccccc3s1)[C@H]1C(=O)O[C@H](c3ccccc3)[C@H](c3ccccc3)N1[C@@H]2c1ccc(OCCO)cc1`, the composite z-score is 1.1.

`CC(C)(C)OC(=O)CC[C@@]12N=C(c3ccc(OCCCO)cc3)O[C@@H]1c1ccccc1N(CCS(=O)(=O)c1ccccc1)C2=O` came in with a composite z-score of 0.784.

`COC(=O)[C@@]1(Cc2ccccc2)[C@H]2c3cc(C(=O)N4CCCC4)n(Cc4nc5ccccc5[nH]4)c3C[C@H]2CN1C(=O)c1ccccc1` had a composite z-score of 1.11.

The molecule `O=C1OCCC/C=C\[C@H]2OC34C=CCN(Cn5nnc6ccccc65)C(=O)[C@H]3N(CCO)C(=O)[C@@H]4C12` (stereo partly specified) yielded a composite z-score of -0.571.

`COc1cc2c(cc1O)C(C1CC1)N(Cc1cc3c(cc1Br)OCO3)CC2` (stereo unspecified): the composite z-score is -0.346.

On to `COCCOC(=O)N1C(=O)[C@@]2(c3cc(C#CC4=CCCCC4)ccc31)[C@H](C(=O)N1CCc3cc(OC)c(OC)cc3C1)[C@H]1C(=O)O[C@H](c3ccccc3)[C@H](c3ccccc3)N1[C@@H]2c1ccc(OCCO)cc1`, for which the composite z-score came to 1.09.

On to `Cc1ccc(S[C@]2(C(=O)NC(C)C)CC(=O)N(Cc3ccccc3Cl)[C@@H]2c2ccc(CO)cc2I)cc1`, for which the composite z-score is -0.317.

Molecule `COCCOC(=O)N1C(=O)[C@@]2(c3cc(C#CC4=CCCCC4)ccc31)[C@H](C(N)=O)[C@H]1C(=O)O[C@H](c3ccccc3)[C@H](c3ccccc3)N1[C@@H]2c1ccc(OCCO)cc1` registered a composite z-score of 1.01.

In the case of `O=C1C2C=CC(C(O)C(c3ccccc3)c3ccccc3)N(n3cnnc3)C2C(=O)N1Cc1ccccc1` (stereo unspecified), the composite z-score amounted to 1.1.

With `CC(C)(C)OC(=O)CC[C@@]1(C(=O)NCCN2CCOCC2)N=C(c2ccc(OCCCO)cc2)O[C@@H]1c1ccccc1N=[N+]=[N-]`, the composite z-score amounted to 1.11.

Take `CN(C)C(=O)[C@@]1(Cc2ccccc2)N=C(c2ccc(OCCCO)cc2)O[C@H]1c1ccccc1N=[N+]=[N-]`: the composite z-score was 1.11.

In the case of `Cc1ccc(S[C@]2(C(=O)NCC(F)(F)F)CC(=O)N(C(C)C)[C@@H]2c2ccc(CO)cc2I)cc1`, the composite z-score is -1.01.

The molecule `CCOc1cc(C(O)C2C=CC3C(=O)N(c4ccccc4)C(=O)C3N2Nc2ccccc2)ccc1O` (stereo unspecified) had a composite z-score of 0.498.

`C=CCNC(=O)[C@H]1[C@@H]2C(=O)O[C@@H](c3ccccc3)[C@@H](c3ccccc3)N2[C@@H](c2ccc(OCCO)cc2)[C@]12C(=O)N(C(=O)OCCOC)c1ccccc12` yielded a composite z-score of 1.04.

Consider `C=CCN1C(=O)[C@@]2(O[C@@H](CCO)[C@H]([Si](C)(C)c3ccc(OC)cc3)[C@H]2C)c2cc(NC(=O)c3ccc(OC)cc3)ccc21`, for which the composite z-score stood at 0.861.

Take `C[C@]1(C(=O)NC2CC2)c2ccccc2C(=O)N(Cc2cc(C(F)(F)F)cc(C(F)(F)F)c2)[C@H]1c1ccc(CO)cc1`: the composite z-score stood at 0.967.

`CC(C)OC(=O)C=C1C[C@@H](c2ccccc2C(F)(F)F)O[C@@H](c2ccccc2C(F)(F)F)O1` yielded a composite z-score of 0.266.

The molecule `CC(C)(C)OC(=O)CC[C@]1(C(=O)O)N=C(c2ccc(OCCCO)cc2)O[C@H]1c1ccccc1N=[N+]=[N-]` gave a composite z-score of 0.41.

Molecule `O=C1OCC=C[C@H]2OC34C=CCN(c5ccc6ccccc6c5)C(=O)[C@H]3N(CCCCCCO)C(=O)[C@@H]4[C@@H]12` (stereo partly specified) had a composite z-score of -0.435.

As to `COc1cc2c(cc1OC)CN(C(=O)[C@H]1[C@@H]3C(=O)O[C@@H](c4ccccc4)[C@@H](c4ccccc4)N3[C@@H](c3ccc(O)cc3)[C@]13C(=O)Nc1ccc(C#CCNC(N)=O)cc13)CC2`, the composite z-score was found to be 0.46.

Regarding `C=CCC(OC(C)=O)[C@@H]1[C@@H](N(Cc2cccc3ccccc23)C(=O)c2ccc(-c3ccccc3)cc2)c2cc(OCCCO)ccc2N1C(=O)Cc1ccc(OC)cc1` (stereo partly specified), the composite z-score was 0.0343.

The molecule `COC(=O)c1c(CC[C@@H](CO)NC(=O)N2CCC[C@H]2Cn2cc(-c3ccccn3)nn2)oc(C(C)=O)c1C(=O)OC` came in with a composite z-score of -0.126.

`C=CCNC(=O)[C@@H]1[C@H]2C(=O)O[C@H](c3ccccc3)[C@H](c3ccccc3)N2[C@H](c2ccc(OCCO)cc2)[C@@]12C(=O)Nc1ccc(C#Cc3ccc(OC)cc3)cc12`: the composite z-score is 1.08.

In turn, `CN1C(=O)C2C=CC(C(O)c3cc(C(F)(F)F)cc(C(F)(F)F)c3)N(N3CCCCC3)C2C1=O` (stereo unspecified) registered a composite z-score of 0.688.

Molecule `COCCOC(=O)N1C(=O)[C@@]2(c3cc(C#CCCO)ccc31)[C@H](C(=O)N1CCN(c3ncccn3)CC1)[C@H]1C(=O)O[C@H](c3ccccc3)[C@H](c3ccccc3)N1[C@@H]2c1ccccc1OCCO` displayed a composite z-score of 0.846.
